Inconclusive results are not listed. A call without a number means that no potency is given here. The source made the active and inactive calls. Calls come from the whole dose curve; as a rule, active = well fitted inhibition curve with a large enough effect; inconclusive = small, poorly fitted or top-dose-only effect; inactive = flat fitted curve, though single readings scatter.
target: Calcium and integrin-binding protein 1 (Homo sapiens) (UniProt Q99828); experiment: Primary qHTS for Identification of Calcium Integrin Binding Protein 1 (CIB1) Competitor (AID 1508620); conditions: CIB1-GST / FITC-alphaIIb peptide fluorescence polarization; series mostly up to 57.7 µM;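 note: GST tagged CIB1 binding a fluorescein labelled alphaIIb integrin peptide tracer; top concentration of the series differs between compounds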
Sequence (Q99828 whole entry, looked up): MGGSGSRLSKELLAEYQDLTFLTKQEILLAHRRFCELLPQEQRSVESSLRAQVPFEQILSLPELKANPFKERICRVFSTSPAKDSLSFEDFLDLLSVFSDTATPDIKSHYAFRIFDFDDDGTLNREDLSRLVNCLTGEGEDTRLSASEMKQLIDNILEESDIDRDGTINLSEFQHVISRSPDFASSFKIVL
In short: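 Fluorescence polarization competition: CIB1-GST (1 uM final) preincubated with compound 15 min at room temperature, then FITC-labeled alphaIIb peptide (100 nM final) added for another 15 min. Polarization read at Ex 480/Em 540.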

Row | Compound | Potency
1 | CC/C=C/CC1=C(CCCCCCCC(=O)O)CCC1=O | inactive
2 | COC(=O)c1cc(CN2CCN(C(=N)N)CC2)cc(C(=O)N2CCN(C(=O)c3ccc(C(=N)N)cc3)CC2)c1 | inactive
3 | COC1CC(=O)C23C(=O)NC(CC(C)C)C2C(C)C(C)=CC3/C=C(\C)CCC1O (stereo not given) | inactive
4 | COc1cc(C/C(=C/NC(C)=O)N(CC(=O)Cc2ccccc2)C(C)=O)cc2c1OCO2 | inactive
5 | CC(=O)N1c2ccccc2C2(O)CC3C(=O)NC(CC(C)C)C(=O)N3C12 (stereo not given) | inactive
6 | CC(=O)OC(C)OC(=O)C(C)c1ccc(-c2ccccc2)c(F)c1 (stereo not given) | inactive
7 | C[C@@H]1O[C@@H](O[C@H]2[C@H](OC(C#N)c3ccc(O)cc3)O[C@H](CO)[C@@H](O)[C@@H]2O)[C@H](O)[C@H](O)[C@H]1O (stereo not given in full) | inactive
8 | CCNC(=O)[C@@H]1CCCN1C(=O)[C@H](CCCN=C(N)N)NC(=O)[C@H](CC(C)C)NC(=O)[C@@H](C)NC(=O)[C@H](Cc1ccc(O)cc1)NC(=O)[C@H](CO)NC(=O)[C@H](Cc1c[nH]c2ccccc12)NC(=O)[C@H](Cc1cnc[nH]1)NC(=O)[C@@H]1CCC(=O)N1 | inactive
9 | COc1cc(/C=C/C(=O)OC[C@H]2O[C@H](O[C@]3(CO)O[C@H](CO)[C@@H](O)[C@@H]3O)[C@H](O)[C@@H](O)[C@@H]2O)cc(OC)c1O | inactive
10 | C[C@@H]1CC[C@]2(C)C(C[C@@H](O)[C@H](O)[C@]23CO3)[C@@]1(C)CCc1ccoc1 (stereo not given in full) | inactive
11 | CC(C)(O)c1ccc2c(c1)C(O)CC1C(C)(C(=O)O)CCCC21C (stereo not given) | inactive
12 | COc1c(C(CC(C)C)OC(C)=O)ccc(Oc2c(O)cc(C)cc2/C=C/C(C)=O)c1C(=O)O (stereo not given) | inactive
13 | CCOC(=O)c1ccc(N(C)c2csc(-c3ccccc3)n2)cc1 | inactive
14 | CC(C)C1=CCC(C)(O)C(OC2OC(CO)C(O)C(O)C2O)C1 (stereo not given) | inactive
15 | O=C(c1ccc(F)cc1)C1CCN(CCn2c(=O)nc3n(c2=O)CCCC3)CC1 | inactive
16 | O=C(/C=C/c1ccc(O)cc1)OC[C@H]1O[C@@H](OC(=O)/C=C/c2ccccc2)[C@H](O)[C@@H](O)[C@@H]1O | inactive
17 | C=CC1C(O[C@@H]2O[C@H](CO)[C@@H](O)[C@H](O)[C@H]2O)OC=C(C(=O)OC)C1CC(=O)O (stereo not given in full) | inactive
18 | O=C(CCCCc1ccc2ccccc2c1)C(F)(F)F | inactive
19 | COC(=O)C1=CO[C@@H](O[C@@H]2O[C@H](CO[C@@H]3O[C@H](COC(=O)/C=C/c4ccc(O)cc4)[C@@H](O)[C@H](O)[C@H]3O)[C@@H](O)[C@H](O)[C@H]2O)[C@@H]2C(CO)=CC[C@H]12 | inactive
20 | N#Cc1ccnc(N2C(=O)CC[C@H]2C(=O)N(c2cncc(F)c2)[C@H](C(=O)NC2CC(F)(F)C2)c2ccccc2Cl)c1 | inactive
21 | C=CC(C)(C)C12CC3C(=O)NC(Cc4cnc[nH]4)C(=O)N3C1Nc1ccccc12 (stereo not given) | inactive
22 | COc1ccc2c3c1O[C@H]1C[C@@H](O)C=C[C@@]31CCN(C)C2 | inactive
23 | O=C(O)C[C@@H](NC(=O)c1cc(-c2ccc(-c3ccncc3)cc2)cs1)c1ccccc1 | inactive
24 | CC(C(=O)O)C1CCC2(C)C3C(=O)C=C4C(CCC(=O)C4(C)C)C3(C)CCC12C (stereo not given) | inactive
25 | COc1cc2c(cc1OC)CN(C(=O)[C@@H](NCc1ccncc1)C(C)(C)C)CC2 | inactive

Source: PubChem BioAssay (NCATS)
